This is a sample that favours compounds with a hit; in the whole collection about 4.5% have one here.
ssDAF12 agonist = S. stercoralis DAF-12 nuclear receptor activators, primary screen, cell-based, luminescence, HEK293, GRIP1 co-expression, lit1-tk-luc; HEK293 ssDAF-12/GRIP1 lit1-tk-luc reporter; % of 3 µM dafachronic acid response; actives 1% (n = 370,000); activation, % at 6.8 µM; Nuclear hormone receptor DAF-12 (Strongyloides stercoralis);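 active means activation above the mean over all tested compounds plus 3 SD, cut at about 0.9% in these data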;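 further: 0% = DMSO-only wells and 100% = 3 µM delta7-dafachronic acid wells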
hgDAF12 agonist = H. glycines DAF-12 receptor agonists, primary screen, cell-based, luminescence, HEK293, GAL4 fusion, UAS-luciferase; actives 1.8% (n = 370,000); Nuclear hormone receptor DAF-12 (Heterodera glycines), GAL4 fusion; HEK293 GAL4-hgDAF12 UAS-luciferase reporter, agonist luminescence; normalized to butyrate control; activation, % at 6.8 µM;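 active means activation above a cutoff set at the mean of all screened compounds plus 3 SD, cut at about 10% in these data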;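 further: 0% = DMSO wells and 100% = sodium butyrate wells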
DAX1 inh-1 = DAX1 (NR0B1) inhibitors on StAR promoter, primary screen, cell-based, luminescence, SF-1 (NR5A1), full-length DAX-1; actives 1.1% (n = 370,000); HEK293T StAR-luciferase reporter, SF-1/DAX-1 repression relief; inhibition, % at 6.8 µM; AID 652010, 2013;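 active means inhibition above the mean over all tested compounds plus 3 SD, cut at about 3.6% in these data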;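 further: 0% = DAX-1 cells with DMSO and 100% = cells lacking DAX-1 with DMSO; higher inhibition means more luminescence from relief of DAX-1 repression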
hcDAF12 agonist = H. contortus DAF-12 nuclear receptor activators, primary screen, cell-based, luminescence, HEK293, lit1-tk-luc reporter | HEK293 hcDAF-12 lit1-tk-luc reporter; 0% DMSO, 100% Δ7-dafachronic acid | actives 1.4% (n = 370,000) | activation, % at 6.8 µM;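 active means activation above the mean of all tested compounds plus 3 SD, cut at about 5.5% in these data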;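 further: 100% = response to 3 µM Δ7-dafachronic acid high control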
DAX1 inh-2 = DAX1 (NR0B1) inhibitors, primary screen, cell-based, HEK293, Gal4-DAX1, luciferase luminescence; Nuclear receptor subfamily 0 group B member 1 (Homo sapiens), P51843; HEK293 Gal4-DAX1 luciferase reporter; inhibition, % at 6.75 µM; actives 0.99% (n = 340,000); AID 504766, 2011;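 active means inhibition above the mean over all tested compounds plus 3 SD, cut at about 4.2% in these data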;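 further: 0% = DAX1-transfected cells with DMSO and 100% = empty-vector control cells with DMSO; inhibition shows as a rise in luminescence from relieved DAX1 repression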
Target sequence (P51843 207-470 limits assumed): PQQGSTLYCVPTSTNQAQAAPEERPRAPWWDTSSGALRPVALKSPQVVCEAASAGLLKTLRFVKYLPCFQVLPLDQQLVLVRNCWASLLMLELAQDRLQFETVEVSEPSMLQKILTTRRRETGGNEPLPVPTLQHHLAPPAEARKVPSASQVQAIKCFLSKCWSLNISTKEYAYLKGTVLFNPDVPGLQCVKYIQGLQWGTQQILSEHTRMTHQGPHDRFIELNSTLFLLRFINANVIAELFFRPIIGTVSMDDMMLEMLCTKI
GAA850 FXN act = FXN promoter activators, primary screen, cell-based, luciferase luminescence, HEK293 lucGAA850; HEK293 lucGAA850 FXN promoter luciferase reporter, 24 h; percent of 10 µM SAHA response; activation, % at 6 µM; actives 0.56% (n = 360,000); AID 540364, 2011;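 active means activation above the average of all compounds screened plus 3 SD, cutoff fixed separately per campaign, cut at about 7.5% in these data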;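 further: 0% = DMSO wells and 100% = 10 µM SAHA wells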
An asterisk follows results filed as active.

How did O=C(Nc1ncccn1)c1cccc(Cl)c1 do in these assays?
ssDAF12 agonist: 1; hgDAF12 agonist: -1; DAX1 inh-1: 0; hcDAF12 agonist: 5; GAA850 FXN act: 1

How did COc1ccccc1Nc1cc2cc(Br)ccc2c(=O)[nH]1 do in these assays?
ssDAF12 agonist: 0; hgDAF12 agonist: 2; DAX1 inh-1: 0; hcDAF12 agonist: 6.2*; DAX1 inh-2: 1; GAA850 FXN act: -2

How did O=C(CS(=O)(=O)Cc1ccccc1)N1CCc2ccccc21 do in these assays?
ssDAF12 agonist: 0; hgDAF12 agonist: 5; DAX1 inh-1: 2; hcDAF12 agonist: 3; DAX1 inh-2: 0; GAA850 FXN act: 2

What do the screens show for `C/C(=N\NC(=O)c1cccc(O)c1)c1ccc(NC(=O)Cc2ccccc2)cc1`?
ssDAF12 agonist: 0; hgDAF12 agonist: 10; DAX1 inh-1: 6.8*; hcDAF12 agonist: 2; DAX1 inh-2: 1; GAA850 FXN act: 0

Results for O=C(c1ccco1)N1CCCC(N2CCN(c3cccc(C(F)(F)F)c3)CC2)C1 (stereo unspecified) ?
ssDAF12 agonist: -1; hgDAF12 agonist: -1; DAX1 inh-1: -6; hcDAF12 agonist: -1; DAX1 inh-2: -1; GAA850 FXN act: -1

How did CCc1nnc(NC(=O)c2ccc3ncsc3c2)s1 do in these assays?
ssDAF12 agonist: -1; hgDAF12 agonist: 5; DAX1 inh-1: 1; hcDAF12 agonist: 0; DAX1 inh-2: 3; GAA850 FXN act: 4

Results for Cc1nn(Cc2ccccc2)c(Cl)c1/C=N/NC(=O)c1cccnc1 ?
ssDAF12 agonist: 15*; hgDAF12 agonist: 0; DAX1 inh-1: 1; hcDAF12 agonist: 0; DAX1 inh-2: -1; GAA850 FXN act: 4

How did O=C(NCc1ccccc1)[C@@H]1CCCN1C(=O)[C@H]1CCCN1C(=O)c1cccc2ccccc12 do in these assays?
ssDAF12 agonist: -1; hgDAF12 agonist: -2; DAX1 inh-1: -1; hcDAF12 agonist: 2

Results for COC(=O)[C@H]1C[C@]2(C(C=C(C)C)S(=O)(=O)c3ccccc3)c3ccccc3N[C@H]2N1 (stereo partly specified) ?
ssDAF12 agonist: -2; hgDAF12 agonist: 1; hcDAF12 agonist: 1

What do the screens show for `O=C1C=C(c2ccc3[nH]ccc3c2)CCC1`?
ssDAF12 agonist: -1; hgDAF12 agonist: 9; DAX1 inh-1: 1; hcDAF12 agonist: 2; DAX1 inh-2: 2; GAA850 FXN act: 3

How did C[C@H]1Cn2nnc(-c3ccccc3)c2Cn2c3ccccc3c(=O)n21 do in these assays?
ssDAF12 agonist: -1; hgDAF12 agonist: 1; DAX1 inh-1: -1; hcDAF12 agonist: -1

Results for c1ccc(OCCSc2nc3ccccc3[nH]2)cc1 ?
ssDAF12 agonist: -1; hgDAF12 agonist: 1; DAX1 inh-1: 0; hcDAF12 agonist: -1; DAX1 inh-2: 4.7*; GAA850 FXN act: 3

How did CCCCNC(=O)C1CCCN1C(=O)Nc1ccc2c(c1)OCO2 (stereo unspecified) do in these assays?
ssDAF12 agonist: -1; hgDAF12 agonist: 8; DAX1 inh-1: 2; hcDAF12 agonist: 2

How did OC(c1ccco1)c1nc(-c2cccs2)cs1 (stereo unspecified) do in these assays?
ssDAF12 agonist: 1.4*; hgDAF12 agonist: 5; DAX1 inh-1: 1; hcDAF12 agonist: 5.8*; GAA850 FXN act: 2

Results for O=C(CCn1nnc2ccccc21)N1CCN(c2ccccc2)CC1 ?
ssDAF12 agonist: -1; hgDAF12 agonist: 5; DAX1 inh-1: 0; hcDAF12 agonist: -1; DAX1 inh-2: 0; GAA850 FXN act: 3
